# Test results from PubChem BioAssay (NCATS).
# Records with an inconclusive call do not appear. Values without a mark were called inactive. Calls of active or inactive are those of the source. Calls come from the whole dose curve; as a rule, active = well fitted inhibition curve with a large enough effect; inconclusive = small, poorly fitted or top-dose-only effect; inactive = flat fitted curve, though single readings scatter.
# System: CRL-7250
# Assay: Cytotoxic Profiling of Annotated Libraries Using Quantitative High-Throughput Screening (AID 1296008); note: nearly all actives have a fitted effect of over 60% in size
# Settings: Five cell lines viability, CellTiter-Glo ATP luminescence, 48-72 h; max response: stronger effect = lower value
# Method in brief: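 Cells exposed to compounds for 48 or 72 hr at 37 degrees Celsius. Viability read as ATP-coupled luminescence with CellTiter-Glo after 10 min at room temperature.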
# % is set by controls: 0 for no effect and ±100 for the full control effect; potency is the fitted concentration of half-maximal effect.
SMILES,max response,Potency,outcome
O=C(CNC(=O)c1cccc(C(F)(F)F)c1)N[C@@H]1CCN(Cc2ccc(Cl)cc2)C1,-11.8%,,
O=C(c1c(F)ccc(NS(=O)(=O)N2CC[C@@H](F)C2)c1F)c1c[nH]c2ncc(-c3cnc(C4CC4)nc3)cc12,,23.1 µM (active),
CC(=O)O[C@@]12CO[C@@H]1C[C@H](O)[C@@]1(C)C(=O)[C@H](O)C3=C(C)[C@@H](OC(=O)[C@H](O)[C@@H](NC(=O)OC(C)(C)C)c4ccccc4)C[C@@](O)([C@@H](OC(=O)c4ccccc4)C12)C3(C)C (some centres undefined),,0.005 µM (active),
O=C1COC2(CCN(S(=O)(=O)c3ccc(-c4ccc5cccnc5c4)cc3)CC2)CN1C1CC1,-2.24%,,
Cc1nnc(-c2ccc(-c3ccc(C(=O)Nc4ccc(O)c(N5CCN(C)CC5)c4)cc3)c(C)c2)o1,3.58%,,
Cc1cc(C)cc(-c2cnc3cc(Cl)c(-c4cccc(O)c4)cc3c2OCCCN)c1,3.3%,,
COc1cc2c(cc1-c1c(C)noc1C)ncc1[nH]c(=O)n(C(C)c3ccccn3)c12 (centres undefined),,5.8 µM (active),
CCCC(Nc1nc(-c2ccc(NC(=O)NCC)c(OC)c2)ncc1C)c1cccnc1 (centres undefined),,0.206 µM (active),
CCCSc1nc(N[C@@H]2C[C@H]2c2ccc(F)c(F)c2)c2nnn([C@@H]3C[C@H](OCCO)[C@@H](O)[C@H]3O)c2n1,,,inactive
O=C(Nc1cccc2cccnc12)c1ccc(N2C(=O)[C@@H]3C4C=CC(C4)[C@@H]3C2=O)cc1,,1.3 µM (active),
COc1ccc(CCCN2CCC(COC(c3ccccc3)c3ccccc3)CC2)cc1,-2.98%,,
O[C@@](Cc1ncc(CC2(C(F)(F)F)CC2)[nH]1)(c1ccc(-n2cccn2)cc1)C(F)(F)F,,,inactive
C[C@]12CC[C@@H]3c4ccc(O)c(O)c4CC[C@H]3[C@@H]1CCC2=O,-7.43%,,
COc1ccc2nc3n[nH]c(C)c3c(NCCOCCO)c2c1,4.22%,,
CNc1nc(Nc2ccc(C(=O)N3CCOCC3)cc2OC)nc2[nH]cc(Cl)c12,1.38%,,
O=C(NCc1nc2ccccc2c(=O)n1-c1ccc(F)cc1)Nc1ccc(Cl)c(C(F)(F)F)c1,,,inactive
CCN(CC)CCCS(=O)(=O)N[C@H](CCc1ccccc1)c1nc(Cc2ccc(Br)cc2)no1,-4.82%,,
Cn1ncc2cc(-c3cnc(N)c(Cl)c3N3CCC4(CCNC4=O)CC3)ccc21,,,inactive
C=C1C(=O)OC2CC(C)C(CCC(C)=O)=CCC12 (centres undefined),-28.7%,,
CCCCc1c(-c2ccc(OC)cc2)[nH]c2nccnc12,,,inactive
COc1ccnc(CS(=O)c2nc3cc(OC(F)F)ccc3[nH]2)c1OC (centres undefined),-13.2%,,
OC[C@H]1O[C@@H](OC/C=C/c2ccc(O)cc2)[C@H](O)[C@@H](O)[C@@H]1O,-28.9%,,
Cc1c(NC(=O)OCC2COCCN2)cn2ncnc(Nc3ccc4c(cnn4Cc4cccc(F)c4)c3)c12 (centres undefined),-30.6%,,
Nc1nccc(-c2c(-c3ccc(F)cc3)ncn2C2CCCCC2)n1,-18.7%,,
CCCCCCCOc1cc2c(cc1/C(C)=C/c1ccc(C(=O)O)cc1)C(C)(C)CCS2(=O)=O,,,inactive
CCOC(=O)c1ccc(OCCC2CCN(c3ccc(C)nn3)CC2)cc1,-21.9%,,
Cc1cc(C)c2c(c1)C(N(Cc1cc(C(F)(F)F)cc(C(F)(F)F)c1)c1nnn(C)n1)CCCN2CC1CCC(C(=O)O)CC1 (centres undefined),2.9%,,
Cc1c(Cl)cccc1S(=O)(=O)Nc1nc(NCCc2ccccc2)nc2c1CN(Cc1ccccc1)CC2,4.69%,,
O=C(O)CSc1cc(NS(=O)(=O)c2ccc(Br)cc2)c2ccccc2c1O,,23.1 µM (active),
